Platelet DG rel = inhibitors of platelet dense granule secretion, primary screen, cell-based, MLPCN, human platelets; human platelet-rich plasma, SFLLRN dense granule ATP release, luminescence; 0.22% of 300,000 active; inhibition, %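 (compounds screened at 7.5 µM in platelet-rich plasma)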; AID 1663, 2009;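 active = mean replicate score, as percent of positive control, at or above 50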
SENP8 block-1 = SENP8 protease inhibitors, primary screen, biochemical, luminescence | Sentrin-specific protease 8 (Homo sapiens), Q96LD8 | purified SENP8, Z-RLRGG-aminoluciferin cleavage | inhibition, % at 10 µM | 1.2% of 330,000 active | AID 2540, 2010; in the data active = inhibition above about 50%
HSP90 refold inh = HSP90 inhibitors, primary screen, cell lysate, luminescence. Heat shock protein HSP 90 (rabbit reticulocyte lysate; luciferase refolding). Rabbit reticulocyte lysate, luciferase refolding luminescence, 3 h. inhibition, % at 5.6 µM. 0.91% of 290,000 active;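 active = inhibition above the screen-wide mean plus 3 SD, computed separately per campaign, cut at about 16% in these data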;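 also: 0% = DMSO wells and 100% = 60 µM geldanamycin wells; inhibitors lower the luminescence because luciferase stays unfolded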
SENP7 inh = SENP7 protease inhibitors, primary screen, biochemical, luminescence, uHTS | Sentrin-specific protease 7 (Homo sapiens), Q9BQF6 | 1.5% of 330,000 active | inhibition, % at 5 µM | recombinant SENP7, Z-RLRGG-aminoluciferin luminescence, 40 min;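 active = inhibition above about 50% at the single test dose, limit read from the data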;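 also: plate controls were DMSO with enzyme for no effect and no enzyme buffer wells for full effect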
Target sequence (Q9BQF6 706-1050 limits assumed): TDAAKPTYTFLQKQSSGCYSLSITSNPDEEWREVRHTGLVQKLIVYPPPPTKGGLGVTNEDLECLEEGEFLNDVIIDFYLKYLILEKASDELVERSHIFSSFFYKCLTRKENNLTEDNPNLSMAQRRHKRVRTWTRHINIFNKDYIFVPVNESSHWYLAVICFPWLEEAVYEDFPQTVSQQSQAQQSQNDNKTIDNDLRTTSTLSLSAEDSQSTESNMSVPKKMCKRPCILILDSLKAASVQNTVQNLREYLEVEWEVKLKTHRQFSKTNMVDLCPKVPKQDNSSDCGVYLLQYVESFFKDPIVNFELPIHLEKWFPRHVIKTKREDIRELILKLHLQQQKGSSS
SENP8 block-2 = human SENP8 protease inhibitors, primary screen, biochemical, fluorescence, Nedd8 protein substrate, uHTS; recombinant SENP8; inhibition, % at 20 µM; 0.64% of 360,000 active; in the data active = inhibition mostly above about 40%, no sharp cut-off; inactive = mostly below about 27%
SENP6 inh = SENP6 protease inhibitors, primary screen, biochemical, luminescence, uHTS | Sentrin-specific protease 6 (Homo sapiens), Q9GZR1 | Recombinant SENP6 catalytic domain, aminoluciferin luminescence | inhibition, % at 10 µM | 1.8% of 330,000 active;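 active = inhibition above about 50% at the single tested dose, limit read from the data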;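 also: plate controls were DMSO wells with enzyme for no effect and DMSO wells lacking enzyme for full effect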
SENP8 confirm = SENP8 protease inhibitors, retest, confirmation, biochemical, luminescence, single concentration | inhibition, % at 12.5 µM | 40% of 6,200 active | Recombinant SENP8, Z-RLRGG-aminoluciferin luminescence, 60 min | shares compounds with SENP7 inh;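 active = mean inhibition across replicates above about 50%, limit read from the data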
SENP6 confirm = SENP6 protease inhibitors, confirmation, biochemical, luminescence, single concentration; shares compounds with SENP7 inh; recombinant SENP6, Z-RLRGG-aminoluciferin luminescence; inhibition, % at 12.5 µM; 58% of 6,200 active
SENP7 conf = SENP7 protease inhibitors, retest, confirmation, biochemical, luminescence, single concentration; shares compounds with SENP7 inh; inhibition, % at 12.5 µM; recombinant SENP7, Z-RLRGG-aminoluciferin luminescence, 40 min; 69% of 6,200 active
Casp3 select = caspase-3 protease inhibitors, confirmation, selectivity assay for SENP inhibitor project, biochemical, single concentration; shares compounds with SENP7 inh; purified caspase-3, Z-DEVD-aminoluciferin luminescence, 60 min; inhibition, % at 12.5 µM; 60% of 6,200 active; AID 488918, 2010;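 active = mean inhibition above about 50%, limit read from the data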;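 also: plate controls were enzyme with DMSO for no effect and wells without caspase-3 for full effect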
Target sequence (P42574 28-227 limits assumed): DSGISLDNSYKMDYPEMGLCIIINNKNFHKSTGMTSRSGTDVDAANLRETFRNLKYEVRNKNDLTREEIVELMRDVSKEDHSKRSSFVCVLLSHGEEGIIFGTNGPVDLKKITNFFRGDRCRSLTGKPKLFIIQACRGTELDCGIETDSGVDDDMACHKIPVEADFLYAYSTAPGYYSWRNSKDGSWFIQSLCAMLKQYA
SENP luc ctr = luminescence interference (SENP counter-screen) | shares compounds with SENP7 inh | Pre-incubated SENP8/Z-RLRGG-aminoluciferin, luciferase luminescence interference | inhibition, % at 12.5 µM | 39% of 6,200 active | AID 488919;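 active = mean inhibition above about 50% when retested at one dose, limit read from the data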;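 also: plate controls were DMSO wells with completed reaction for no effect and substrate without enzyme for full effect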
* = called active by the depositor; x = no result shown. Most compounds without a hit are left out; they make up all but 2.8% or so of the library.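 The calls were made as follows, unless noted: active = mean inhibition above about 50% in the one-dose retest (limit read from the data); inactive = the rest.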

SMILES	Platelet DG rel	SENP8 block-1	HSP90 refold inh	SENP7 inh	SENP8 block-2	SENP6 inh	SENP8 confirm	SENP6 confirm	SENP7 conf	Casp3 select	SENP luc ctr
C/C(=N\NC(=O)c1ccccc1O)c1c(O)cc(C)oc1=O	-12.7	61.7*	-3.1	68.8*	-72.9	81.3*	13.2	6.3	0.8	-3.2	-2.3
CSc1nc(O)c(N=Nc2ccc(F)cc2F)c(=O)[nH]1	10.3	81.3*	14.8	87.0*	16.3	91.1*	83.2*	86.4*	95.7*	93.1*	53.3*
CCCc1cc(=O)n2nc(N3CCC(C(=O)Nc4cccc(C(C)=O)c4)CC3)sc2n1	-0.5	-0.3	1.3	-10.9	8.5	-14.6	x	x	x	x	x
O=C(O)/C=C\C(=O)O	x	8.8	x	-7.7	7.0	-6.2	x	x	x	x	x
Cc1ccc(S(=O)(=O)N2CCN(C(C)C(=O)NCC(C)c3ccccc3)CC2)cc1 (stereo not given)	x	4.5	x	6.1	4.7	-13.1	x	x	x	x	x
CCOc1cc(C(=O)Nc2cccc(OCC(=O)N3CCOCC3)c2)cc(OCC)c1OCC	4.3	-6.3	-2.8	-6.4	9.3	-15.3	x	x	x	x	x
Cc1ccc(NC(=S)NC(=O)C2CCCC2)cc1C	2.7	5.9	-4.2	-10.3	13.1	-7.3	x	x	x	x	x
O=C(Nc1ccc2c(c1)OCO2)Nc1ccc(Cl)cc1Cl	-3.2	1.1	-0.2	15.6	15.2	6.7	x	x	x	x	x
COc1ccc(-c2cc3ccc(O)cc3oc2=O)cc1OC	71.5*	94.9*	-5.6	99.6*	-382.5	98.8*	99.3*	100.3*	103.1*	98.9*	96.0*
O=C(O)c1cccc(Nc2ccc([N+](=O)[O-])cn2)c1	-7.3	89.5*	3.2	92.6*	13.5	91.2*	92.0*	92.4*	100.6*	82.7*	93.1*
O=c1oc2ccccc2cc1-c1nc2c(s1)CCCC2	3.5	94.0*	12.2	99.3*	-315.1	47.8	-3.8	44.4	100.3*	84.4*	12.0
O=C(/C=C/c1ccccc1)Nc1sc2c(c1C(=O)O)CCC2	12.7	68.8*	2.1	7.4	0.5	-4.8	-5.4	73.6*	90.4*	73.1*	81.4*
CCOC(=O)c1c(NC(=O)c2ccco2)n(C2CCCCC2)c2nc3ccccc3nc12	1.3	51.1*	0.9	42.5	-262.0	73.0*	4.9	31.5	17.0	-0.4	-3.0
CCOc1ccc(/C=C/C2=NNC(=O)CC2)cc1	31.9	55.2*	-0.3	73.6*	-5.2	69.5*	-23.7	52.3*	87.8*	86.1*	68.5*
O=C(Nc1ccc2ccccc2c1)c1cnccn1	11.1	42.0	9.5	74.7*	-13.3	65.3*	52.3*	73.3*	91.8*	81.5*	31.4
CN(C)S(=O)(=O)c1ccc(C(=O)Nc2nc3ccccc3[nH]2)cc1	6.7	-11.6	-4.2	0.7	-15.3	-18.3	x	x	x	x	x
O=C(c1cnn(-c2nc3ccccc3s2)c1)c1ccccc1O	1.8	37.7	-0.7	82.3*	16.6	78.7*	15.7	37.2	24.2	17.9	8.8
CSc1ccccc1NC(=O)Nc1cccc(Cl)c1	22.8	67.0*	1.0	80.1*	2.6	82.9*	83.3*	79.6*	95.4*	53.0*	73.4*
O=C1CCC(C(=O)N2CCCC(Nc3ccc(F)cc3)C2)=NN1 (stereo not given)	10.6	1.6	2.4	-5.6	1.4	-4.6	x	x	x	x	x
COc1ccc(-n2c(NC(=O)c3ccco3)c(C#N)c3nc4ccccc4nc32)cc1	1.3	95.0*	6.0	86.5*	-251.2	97.5*	-3.4	68.4*	53.5*	4.5	1.9
CC(C)CN(CCCNC(=O)CN1C(=O)COc2ccc(S(=O)(=O)N3CCCCCC3)cc21)CC(C)C	2.6	-2.4	-0.1	-5.3	12.1	2.9	x	x	x	x	x
COc1ccc(NC(=O)Nc2nnc([C@H]3C[C@H](O)[C@@H](CO)O3)s2)cc1	x	x	x	x	11.8	x	x	x	x	x	x
COc1cccc(/C=C/C(=O)NCc2ccc(S(N)(=O)=O)cc2)c1	19.9	2.3	-3.7	2.6	-77.8	0.5	x	x	x	x	x
CC(=O)Oc1cccc(/C=C2\Sc3ccccc3C2=O)c1	30.0	89.3*	8.0	83.0*	-5.8	90.5*	75.4*	93.9*	68.5*	41.1	22.6
Cc1ccc(-c2noc(-c3ccccc3Br)n2)cc1	x	80.0*	-4.8	89.9*	15.8	76.2*	64.2*	64.1*	84.6*	70.2*	64.7*
SMILES	Platelet DG rel	SENP8 block-1	HSP90 refold inh	SENP7 inh	SENP8 block-2	SENP6 inh	SENP8 confirm	SENP6 confirm	SENP7 conf	Casp3 select	SENP luc ctr
Clc1ccc2nc(-c3ccc(Br)s3)cn2c1	1.9	63.3*	10.7	4.9	-292.1	80.0*	14.4	68.8*	86.5*	48.7	15.1
COC(=O)c1c(-c2c(Cl)cccc2Cl)noc1C(=O)NNC(=O)N(C)C	5.3	-2.3	2.6	-9.4	3.8	-30.5	x	x	x	x	x
C[C@H](O)[C@@H]1C(=O)N2CCc3ccc(-c4ccccc4)cc3[C@@H]2C[C@@H]1N(C)C(=S)Nc1ccc(F)cc1	x	x	x	x	-1.1	x	x	x	x	x	x
CCc1ccccc1NC(=O)CCc1c(C)nc(SC)nc1C	16.6	1.1	-3.7	-1.6	10.3	-7.3	x	x	x	x	x
CN(c1ccc(O)cc1)c1nc(-c2cccs2)cs1	0.2	2.6	0.5	-6.8	24.9	-27.2	x	x	x	x	x
Cc1cc(OCc2ccc(C(=O)n3cccn3)o2)ccc1Cl	0.8	40.5	10.4	31.3	12.2	50.3*	19.4	37.6	29.0	17.5	26.7
CCc1ccc(C(=O)NNc2ccc(F)cc2F)cc1	2.0	-4.0	3.2	9.7	5.7	-2.7	x	x	x	x	x
CCOC(=O)CC1COCCN1C(=O)c1cc(COc2ccc(F)cc2Cl)on1 (stereo not given)	1.3	-4.6	-1.2	-3.7	0.1	-24.3	x	x	x	x	x
